Reference: the supplement of paper PMC11732987, “Enantioselective OTUD7B fragment discovery through chemoproteomics screening and high-throughput optimisation” (Communications Chemistry, 2025)

How the values were obtained:
Test in all cases: log2 ratio of Biotin-Ahx-Ub-VS probe labelling (fragment/DMSO); higher = less target engagement (more negative = stronger competition), active = hit call of the paper (q ≤ 0.05, log2 ratio ≤ -1)
Conditions in all cases: compound concentration: 200 uM; treatment time: 3 h
OTUD6B = target: T1, OTUD6B (UniProt Q8N6M0)
T1 sequence (whole entry): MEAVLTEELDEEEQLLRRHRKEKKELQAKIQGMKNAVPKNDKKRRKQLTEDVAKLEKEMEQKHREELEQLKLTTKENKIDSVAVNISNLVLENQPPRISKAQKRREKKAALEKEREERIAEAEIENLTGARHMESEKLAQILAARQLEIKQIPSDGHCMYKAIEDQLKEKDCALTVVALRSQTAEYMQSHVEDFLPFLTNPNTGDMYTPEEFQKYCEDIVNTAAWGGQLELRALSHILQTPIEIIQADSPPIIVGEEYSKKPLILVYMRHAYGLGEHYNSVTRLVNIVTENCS
Procedure, shortened: (§1)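 The table lists average log2 ratios of fragment over vehicle, from an unpaired t-test on global-median-normalised Spectronaut label-free quantities. Proteins with ≥2 unique peptides were used. Samples were HEK293T lysate (495 µg) treated in triplicate with fragment at 200 µM or vehicle for 3 h, then with Biotin-Ahx-Ub-VS (0.5 µM final) for 1 h, with labelled DUBs NeutrAvidin-enriched and run by diaPASEF LC-MS/MS.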

OTUD7B = target: T2, OTUD7B (UniProt Q6GQQ9)
T2 sequence (whole entry): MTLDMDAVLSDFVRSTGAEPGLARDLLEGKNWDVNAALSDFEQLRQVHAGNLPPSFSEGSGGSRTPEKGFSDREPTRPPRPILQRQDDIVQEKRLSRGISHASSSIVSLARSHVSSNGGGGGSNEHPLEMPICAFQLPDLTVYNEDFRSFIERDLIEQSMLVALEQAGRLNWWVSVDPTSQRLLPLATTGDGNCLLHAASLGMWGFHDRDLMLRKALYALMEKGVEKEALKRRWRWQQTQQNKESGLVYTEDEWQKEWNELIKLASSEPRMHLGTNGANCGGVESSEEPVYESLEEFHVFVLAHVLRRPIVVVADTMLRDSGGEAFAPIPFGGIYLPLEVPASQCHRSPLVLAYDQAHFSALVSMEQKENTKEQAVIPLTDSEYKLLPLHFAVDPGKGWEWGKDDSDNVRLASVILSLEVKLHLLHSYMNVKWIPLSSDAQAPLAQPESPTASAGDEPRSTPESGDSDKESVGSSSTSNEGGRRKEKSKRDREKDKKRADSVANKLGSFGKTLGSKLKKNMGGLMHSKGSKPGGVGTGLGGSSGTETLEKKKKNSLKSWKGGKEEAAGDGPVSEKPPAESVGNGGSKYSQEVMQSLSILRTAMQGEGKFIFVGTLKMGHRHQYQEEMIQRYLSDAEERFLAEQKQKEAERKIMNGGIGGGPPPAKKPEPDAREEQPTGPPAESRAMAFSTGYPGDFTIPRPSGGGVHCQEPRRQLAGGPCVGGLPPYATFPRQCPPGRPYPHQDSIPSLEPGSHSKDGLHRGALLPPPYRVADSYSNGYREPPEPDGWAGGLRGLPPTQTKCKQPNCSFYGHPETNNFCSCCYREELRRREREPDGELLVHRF
Procedure, shortened: as §1

PRPF8 = PRPF8 (UniProt Q6P2Q9)
Procedure, shortened: as §1

PSMD7 = target: T3, PSMD7 (UniProt P51665)
T3 sequence (whole entry): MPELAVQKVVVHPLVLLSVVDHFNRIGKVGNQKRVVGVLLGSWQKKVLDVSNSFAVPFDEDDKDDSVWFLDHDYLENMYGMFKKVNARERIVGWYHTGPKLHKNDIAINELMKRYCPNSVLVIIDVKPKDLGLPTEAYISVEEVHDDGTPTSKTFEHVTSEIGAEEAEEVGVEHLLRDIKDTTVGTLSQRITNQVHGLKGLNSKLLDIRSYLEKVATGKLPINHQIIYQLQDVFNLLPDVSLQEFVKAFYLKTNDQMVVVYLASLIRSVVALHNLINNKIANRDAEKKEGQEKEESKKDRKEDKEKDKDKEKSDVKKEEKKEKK
Procedure, shortened: as §1

UCHL1 = UCHL1 (UniProt P09936)
Chain of UCHL1 (P09936 whole entry, looked up): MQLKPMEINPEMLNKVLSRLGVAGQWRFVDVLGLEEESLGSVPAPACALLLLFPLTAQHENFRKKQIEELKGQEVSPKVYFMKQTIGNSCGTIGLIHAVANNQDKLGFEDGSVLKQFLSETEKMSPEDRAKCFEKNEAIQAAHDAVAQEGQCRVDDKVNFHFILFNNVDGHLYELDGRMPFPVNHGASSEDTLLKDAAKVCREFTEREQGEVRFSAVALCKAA
Procedure, shortened: as §1

UCHL3 = target: T4, UCHL3 (UniProt P15374)
T4 sequence (whole entry): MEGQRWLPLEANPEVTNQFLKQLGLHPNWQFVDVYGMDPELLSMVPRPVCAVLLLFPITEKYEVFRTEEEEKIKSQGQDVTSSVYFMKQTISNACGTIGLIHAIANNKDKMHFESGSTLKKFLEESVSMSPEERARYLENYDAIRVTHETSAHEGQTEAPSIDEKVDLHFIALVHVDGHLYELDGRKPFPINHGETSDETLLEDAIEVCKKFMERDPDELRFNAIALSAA
Procedure, shortened: as §1

UCHL5 = target: T5, UCHL5 (UniProt Q9Y5K5)
T5 sequence (whole entry): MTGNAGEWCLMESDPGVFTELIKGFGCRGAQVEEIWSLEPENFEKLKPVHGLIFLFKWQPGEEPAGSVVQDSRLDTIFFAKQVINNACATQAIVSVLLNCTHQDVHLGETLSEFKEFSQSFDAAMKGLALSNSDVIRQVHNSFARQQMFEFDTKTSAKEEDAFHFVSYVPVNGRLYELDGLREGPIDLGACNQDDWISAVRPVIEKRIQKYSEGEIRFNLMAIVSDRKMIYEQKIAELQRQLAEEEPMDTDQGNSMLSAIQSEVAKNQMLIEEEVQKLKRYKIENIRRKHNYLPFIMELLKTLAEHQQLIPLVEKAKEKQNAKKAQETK
Procedure, shortened: as §1

USP10 = USP10 (UniProt Q14694)
Chain of USP10 (Q14694 whole entry): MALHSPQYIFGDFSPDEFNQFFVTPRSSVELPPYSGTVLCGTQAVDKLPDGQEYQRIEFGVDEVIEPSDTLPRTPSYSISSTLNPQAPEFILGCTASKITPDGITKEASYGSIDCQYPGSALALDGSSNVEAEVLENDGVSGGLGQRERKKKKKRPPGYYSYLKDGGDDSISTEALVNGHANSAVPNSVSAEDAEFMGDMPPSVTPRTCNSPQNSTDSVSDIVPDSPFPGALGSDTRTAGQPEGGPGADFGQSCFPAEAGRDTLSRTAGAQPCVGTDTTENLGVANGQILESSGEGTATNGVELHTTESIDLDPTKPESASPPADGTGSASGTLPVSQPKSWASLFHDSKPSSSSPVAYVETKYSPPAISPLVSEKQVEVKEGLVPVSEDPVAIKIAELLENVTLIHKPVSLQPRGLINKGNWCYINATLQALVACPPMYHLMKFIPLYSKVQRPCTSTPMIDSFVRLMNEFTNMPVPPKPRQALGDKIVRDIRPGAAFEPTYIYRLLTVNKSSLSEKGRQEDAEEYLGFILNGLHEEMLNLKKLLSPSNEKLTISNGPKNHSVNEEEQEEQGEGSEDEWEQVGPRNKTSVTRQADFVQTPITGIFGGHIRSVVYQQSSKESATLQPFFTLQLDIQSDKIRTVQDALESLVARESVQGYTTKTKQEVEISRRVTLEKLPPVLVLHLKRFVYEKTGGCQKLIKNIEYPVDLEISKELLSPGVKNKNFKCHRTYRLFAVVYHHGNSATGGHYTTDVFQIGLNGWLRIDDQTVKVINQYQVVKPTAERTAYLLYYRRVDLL
Procedure, shortened: as §1

USP15 = target: T6, USP15 (UniProt Q9Y4E8)
T6 sequence (whole entry): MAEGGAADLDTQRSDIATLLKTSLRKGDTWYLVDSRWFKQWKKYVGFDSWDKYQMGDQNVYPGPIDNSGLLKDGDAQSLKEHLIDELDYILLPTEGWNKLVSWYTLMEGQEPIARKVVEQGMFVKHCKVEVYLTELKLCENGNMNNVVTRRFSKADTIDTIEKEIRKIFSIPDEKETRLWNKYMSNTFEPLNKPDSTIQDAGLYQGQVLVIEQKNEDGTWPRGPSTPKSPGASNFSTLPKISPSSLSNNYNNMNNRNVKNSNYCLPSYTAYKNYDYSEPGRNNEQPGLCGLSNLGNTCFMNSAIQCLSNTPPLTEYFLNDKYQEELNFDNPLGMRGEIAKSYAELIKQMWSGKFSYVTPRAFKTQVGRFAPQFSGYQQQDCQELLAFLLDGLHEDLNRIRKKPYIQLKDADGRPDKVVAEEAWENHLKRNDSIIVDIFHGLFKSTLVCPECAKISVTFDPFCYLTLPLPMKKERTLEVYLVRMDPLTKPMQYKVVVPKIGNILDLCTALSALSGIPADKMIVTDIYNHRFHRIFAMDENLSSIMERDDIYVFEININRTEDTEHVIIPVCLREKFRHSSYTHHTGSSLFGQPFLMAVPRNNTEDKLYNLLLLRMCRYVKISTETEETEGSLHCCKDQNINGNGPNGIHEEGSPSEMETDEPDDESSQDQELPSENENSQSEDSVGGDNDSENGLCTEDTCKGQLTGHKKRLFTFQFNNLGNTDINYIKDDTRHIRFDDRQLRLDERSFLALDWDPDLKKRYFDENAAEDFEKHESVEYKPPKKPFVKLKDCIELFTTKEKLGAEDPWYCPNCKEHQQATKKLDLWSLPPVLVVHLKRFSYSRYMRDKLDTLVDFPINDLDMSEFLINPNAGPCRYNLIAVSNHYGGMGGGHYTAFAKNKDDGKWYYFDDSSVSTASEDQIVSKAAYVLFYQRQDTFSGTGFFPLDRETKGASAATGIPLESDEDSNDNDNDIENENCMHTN
Procedure, shortened: as §1

USP16 = USP16 (UniProt Q9Y5T5)
Chain of USP16 (Q9Y5T5 whole entry, looked up): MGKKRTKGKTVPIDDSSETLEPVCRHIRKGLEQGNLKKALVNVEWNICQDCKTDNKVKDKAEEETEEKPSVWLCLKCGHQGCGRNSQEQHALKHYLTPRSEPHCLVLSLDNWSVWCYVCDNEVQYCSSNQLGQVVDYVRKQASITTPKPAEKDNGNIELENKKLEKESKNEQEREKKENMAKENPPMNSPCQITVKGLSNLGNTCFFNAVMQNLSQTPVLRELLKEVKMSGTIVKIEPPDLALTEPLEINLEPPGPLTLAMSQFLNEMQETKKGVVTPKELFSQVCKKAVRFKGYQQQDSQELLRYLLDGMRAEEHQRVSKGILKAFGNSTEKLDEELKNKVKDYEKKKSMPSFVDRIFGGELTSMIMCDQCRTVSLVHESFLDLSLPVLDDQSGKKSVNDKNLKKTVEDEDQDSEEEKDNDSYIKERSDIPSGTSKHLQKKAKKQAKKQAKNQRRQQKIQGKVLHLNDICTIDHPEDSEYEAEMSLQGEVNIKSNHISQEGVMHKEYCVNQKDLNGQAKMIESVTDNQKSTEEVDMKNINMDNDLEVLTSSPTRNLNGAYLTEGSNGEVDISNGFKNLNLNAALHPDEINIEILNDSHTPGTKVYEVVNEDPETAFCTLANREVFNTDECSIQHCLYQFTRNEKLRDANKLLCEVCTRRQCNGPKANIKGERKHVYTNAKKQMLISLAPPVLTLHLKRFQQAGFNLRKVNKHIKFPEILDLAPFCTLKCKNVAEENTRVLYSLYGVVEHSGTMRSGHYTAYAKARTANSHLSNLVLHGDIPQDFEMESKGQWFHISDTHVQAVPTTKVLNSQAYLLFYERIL
Procedure, shortened: as §1

Measured: log2 ratio of Biotin-Ahx-Ub-VS probe labelling

C/C(=C\CNC(=O)CCl)c1cnn(C)c1.Cl
inactive: OTUD6B -0.0447 | OTUD7B -0.863 | PRPF8 0.0944 | PSMD7 0.0605 | UCHL3 0.15 | UCHL5 -0.0212 | USP10 -0.19 | USP15 -0.476 | USP16 -0.58
active: UCHL1 -1.27
